Measured values published in PubChem BioAssay AID1159580 (chemical genetic matrix, 2015).
Where “and” joins values, the source holds several entries; their conditions need not be identical. Equal values may be shown once. The campaign covered roughly 5,500 compounds. About 2,000 (36%) were called active. About 18% were inconclusive and are not listed. Cut-off read from the data, not from the text of the source: active = normalized growth mostly below about 0.91 (no sharp cut-off); inconclusive = no clear call, values can overlap the other calls; inactive = mostly above about 0.92. Some of the results follow.

Test: chemical genetic growth profiling, strain panel (AID 1159580);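 note: tested at 20 µM; growth read once vehicle control cultures reached saturation at 30 °C; 1 = growth at the plate median or of vehicle wells; lower values mean less growth of the strain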
Settings: S. cerevisiae deletion strains, growth OD

Measured: normalized growth

NCCCS(=O)(=O)O
inactive: locus YAL013W, strain DEP1, hits give low values 0.978 and 1.01 | locus YAL021C, strain ccr4, hits give low values 1 | locus YAL026C, strain drs2, hits give low values 1.04 | locus YAL030W, strain snc1, hits give low values 1.02 | locus YAL040C, strain CLN3, hits give low values 1.01 | locus YBL061C, strain skt5, hits give low values 1.02 | locus YBR009C, strain hhf1, hits give low values 1.02 | locus YBR021W, strain FUR4, hits give low values 1 | locus YBR023C, strain chs3, hits give low values 1.03 | locus YBR171W, strain sec66, hits give low values 1.02 | locus YBR229C, strain ROT2, hits give low values 0.955 | locus YBR231C, strain swc5, hits give low values 1.01 | locus YBR279W, strain paf1, hits give low values 1.01 | locus YCL011C, strain gbp2, hits give low values 1.02 | locus YCL016C, strain dcc1, hits give low values 1.01 | locus YCL029C, strain bik1, hits give low values 0.991 | locus YCL061C, strain MRC1, hits give low values 1.02 | locus YCL069W, strain vba3, hits give low values 1.02 | locus YCR088W, strain abp1, hits give low values 1.02 | locus YDL005C, strain med2, hits give low values 1.05 | locus YDL035C, strain GPR1, hits give low values 0.988 | locus YDL040C, strain nat1, hits give low values 1.01 | locus YDL074C, strain BRE1, hits give low values 1.03 | locus YDL101C, strain DUN1, hits give low values 0.982 | locus YDL134C, strain PPH21, hits give low values 0.985 | locus YDL185W, strain tfp1, hits give low values 0.982 | locus YDL192W, strain arf1, hits give low values 0.984 | locus YDR001C, strain nth1, hits give low values 1.02 | locus YDR069C, strain doa4, hits give low values 1.01 | locus YDR101C, strain arx1, hits give low values 0.999 | locus YDR137W, strain rgp1, hits give low values 1.03 | locus YDR150W, strain NUM1, hits give low values 0.964 and 1.02 | locus YDR159W, strain sac3, hits give low values 1.01 | locus YDR162C, strain NBP2, hits give low values 0.982 | locus YDR195W, strain ref2 1.02 | locus YDR297W, strain sur2, hits give low values 1.02 | locus YDR318W, strain mcm21, hits give low values 1 | locus YDR334W, strain swr1, hits give low values 1.03 | locus YDR335W, strain msn5, hits give low values 1.02 | locus YDR388W, hits give low values 0.997 | locus YDR392W, strain spt3, hits give low values 0.936 | locus YDR502C, strain sam2, hits give low values 0.982 | locus YEL003W, strain gim4, hits give low values 1.02 | locus YEL037C, strain rad23, hits give low values 1.02 | locus YEL061C, strain CIN8 (second series), hits give low values 1.03 | locus YEL061C, strain CIN8, hits give low values 0.981 | locus YER002W, strain NOP16, hits give low values 1.01 | locus YER015W, strain faa2, hits give low values 0.994 | locus YER016W, strain bim1, hits give low values 1.03 | locus YER110C, hits give low values 0.961 | locus YER111C, strain swi4, hits give low values 1.03 | locus YER155C, strain BEM2 (second series), hits give low values 1.02 | locus YER155C, strain BEM2, hits give low values 0.988 | locus YER167W, strain BCK2, hits give low values 1 | locus YFR010W, strain ubp6, hits give low values 1.04 | locus YGL078C, strain dbp3, hits give low values 0.977 | locus YGL086W, strain mad1, hits give low values 0.98 | locus YGL167C, strain pmr1, hits give low values 1.02 | locus YGL173C, strain kem1, hits give low values 1.03 | locus YGL227W, strain vid30, hits give low values 1.03 | locus YGL240W, strain doc1, hits give low values 1 | locus YGL248W, strain PDE1, hits give low values 0.985 | locus YGL253W, strain hxk2, hits give low values 1.04 | locus YGR078C, strain PAC10, hits give low values 1 | locus YGR135W, strain pre9, hits give low values 0.977 | locus YGR229C, strain SMI1, hits give low values 1 | locus YGR252W, strain gcn5, hits give low values 0.908 | locus YHR013C, strain ard1, hits give low values 1.02 | locus YHR027C, strain rpn1, hits give low values 1.03 | locus YHR030C, strain SLT2, hits give low values 0.984 and 1.01 | locus YHR079C, strain IRE1 (second series), hits give low values 0.989 | locus YHR079C, strain IRE1, hits give low values 0.996 | locus YHR094C, strain hxt1, hits give low values 0.999 | locus YHR129C, strain ARP1, hits give low values 0.989 | locus YHR142W, strain chs7, hits give low values 1.06 | locus YHR200W, strain rpn10, hits give low values 0.993 | locus YIL066C, strain RNR3, hits give low values 0.975 | locus YIL073C, strain SPO22, hits give low values 0.985 | locus YIL125W, strain kgd1, hits give low values 0.981 | locus YIR030C, strain dcg1, hits give low values 0.985 | locus YJL092W, strain hpr5, hits give low values 1.03 | locus YJL095W, strain BCK1 (second series), hits give low values 1.02 | locus YJL095W, strain BCK1, hits give low values 1.03 and 1.01 | locus YJL115W, strain asf1, hits give low values 1.03 | locus YJL129C, strain trk1, hits give low values 1.05 | locus YJL134W, strain LCB3, hits give low values 0.985 | locus YJL154C, strain vps35, hits give low values 1.02 | locus YJL164C, strain tpk1, hits give low values 1.01 | locus YJL166W, strain qcr8, hits give low values 1.02 | locus YJL168C, strain set2, hits give low values 0.996 | locus YJL187C, strain SWE1 (second series), hits give low values 0.983 | locus YJR043C, strain POL32, hits give low values 1.02 | locus YJR066W, strain TOR1, hits give low values 0.984 | locus YJR075W, strain HOC1, hits give low values 0.995
